# A selection: hits, their analogues and other compounds. The true share with any hit is near 0.64%.
# EPAC1 ag: EPAC1 (human) agonism; EPAC1 agonist qHTS, biochemical assay; response scale: 100% = response to 6.5 mM cAMP; Potency, µM (titrated, usually from 154 µM), for the others: at the top dose activation, actives largely listed as activators; 360,000 tested, 0.073% active; AID 720707; note: potency is the fitted concentration of half-maximal effect; nearly all actives have a fitted effect of over 60% in size
#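 Fluorescent GDP-exchange assay: 100 nM EPAC1 with 250 nM Rap1B preloaded with BODIPY-GDP and 50 uM GDP; compounds tested as concentration series, 5 min at room temperature, then read every 5 min for 30 min (ex 480/em 540 nm); normalized to 6.5 mM cAMP.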
# EPAC2 agonist: activates human EPAC2 exchange factor; Q8WZA2; EPAC2 activation, biochemical qHTS; response scale: 100% = 6.5 mM cAMP response; Potency, µM (titrated, usually from 154 µM), without a hit: top-dose activation, actives largely listed as activators; 360,000 tested, 0.079% active; AID 720711; note: potency is the fitted concentration of half-maximal effect; nearly all actives have a fitted effect of over 50% in size
#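 Guanine nucleotide exchange by EPAC2 is measured as reduced fluorescence of BODIPY-GDP once it is released from 250 nM Rap1B. Plates are read kinetically for 30 min at room temperature; results are scaled to 6.5 mM cAMP.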
# PKM2 activator: activators of human pyruvate kinase M2; purified PKM2, Kinase-Glo ATP luminescence, activation; response scale: 0% is enzyme alone, no compound; Potency, µM (doses to about 57.5 µM), for the others: top-dose activation, usual class: activators; 260,000 tested, 0.34% active; note: potency is the fitted concentration of half-maximal effect; % is set by controls: 0 for no effect and ±100 for the full control effect; nearly all actives have a fitted effect of over 55% in size
# Target sequence (P14618 whole entry, looked up): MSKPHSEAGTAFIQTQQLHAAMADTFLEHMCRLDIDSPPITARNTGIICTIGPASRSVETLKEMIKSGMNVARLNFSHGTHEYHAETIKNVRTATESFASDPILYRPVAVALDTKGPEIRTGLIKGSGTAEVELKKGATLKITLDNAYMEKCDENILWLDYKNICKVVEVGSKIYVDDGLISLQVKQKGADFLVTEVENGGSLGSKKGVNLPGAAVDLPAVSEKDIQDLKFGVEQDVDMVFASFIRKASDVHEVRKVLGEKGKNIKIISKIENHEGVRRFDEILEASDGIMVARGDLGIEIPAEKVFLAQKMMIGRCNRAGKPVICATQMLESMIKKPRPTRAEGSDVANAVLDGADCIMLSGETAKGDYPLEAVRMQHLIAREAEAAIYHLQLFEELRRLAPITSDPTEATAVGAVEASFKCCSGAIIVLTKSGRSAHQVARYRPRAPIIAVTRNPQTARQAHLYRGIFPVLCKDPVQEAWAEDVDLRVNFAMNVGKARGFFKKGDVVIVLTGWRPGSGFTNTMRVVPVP
#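 Kinase-Glo luminescence reports ATP generated from ADP (0.1 mM) and PEP (0.5 mM) by purified hPK-M2 after 1 h at room temperature, pH 7.2 imidazole buffer; intermediate enzyme activity allows detecting inhibitors and activators.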
# EPAC2 antag: antagonists of human EPAC2; Q8WZA2; EPAC2 GEF exchange of Rap1B-BODIPY-GDP, fluorescence; Potency, µM (top dose mostly 114 µM), inactives show top-dose activity, negative = inhibition, most hits filed as inhibitors; 360,000 tested, 0.18% active; AID 720708; note: potency is the fitted concentration of half-maximal effect; % is set by controls: 0 for no effect and ±100 for the full control effect; nearly all actives have a fitted effect of over 45% in size
# EPAC1 antagonist: antagonists of human EPAC1. O95398. EPAC1 GEF assay, Rap1b-BODIPY-GDP exchange fluorescence. Potency, µM (top dose mostly 115 µM), for inactives: at the highest dose activity change, negative = inhibition, most hits filed as inhibitors. 360,000 tested, 0.14% active. AID 720709;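 note: potency is the fitted concentration of half-maximal effect; plate controls were vehicle for no effect and positive control for full effect; nearly all actives have a fitted effect of over 50% in size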
# IL2 activator: activates IL-2 in a cell-based reporter assay | 360,000 tested, 0.065% active | activation, % (series mostly up to about 46 µM) | IL-2 activation reporter assay, cell-based qHTS; stimulated with anti-CD3/CD4/CD28 beads; in transgenic mouse T cells; in the data active = activation above about 50%; inconclusive = mostly about 30% to 49%; note: 0% is about no effect
#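 Readout is EGFP and DsRed signal by fluorescent plate cytometry after 18 h at 37 degrees C. Transgenic mouse T cells (750/well) received compound for 60 min before bead stimulation (anti-CD3, anti-CD4, anti-CD28); memory T cells served as non-tolerant control.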
# * hit, by the source's call; u = inconclusive; x = not tested or not shown; [ ] = remark or other dose. Unless noted, calls come from the whole dose curve; as a rule, active = well fitted curve in the direction sought with a large enough effect; inconclusive = small, poorly fitted or top-dose-only effect, or another doubt; inactive = no such curve, though single readings can be large; an effect the other way counts as inactive or inconclusive.
SMILES,EPAC1 ag,EPAC2 agonist,PKM2 activator,EPAC2 antag,EPAC1 antagonist,IL2 activator
CC(COc1ccccc1)OC(=O)Nc1ccccc1 (configuration not stated),3%,14%,x,-1%,-8%,0
Cc1cc(Nc2ccccc2)n(-c2nc3ccccc3[nH]2)n1,8%,6.3µM*,10%,8%,-10%,-1
O=C(Cn1cnc2ccc(Cl)cc2c1=O)NC1CCS(=O)(=O)C1 (configuration not stated),8%,-1%,x,-1%,-8%,1
ON=C(c1ccccc1)c1ccc2c3c(cccc13)CC2,4%,19%,x,14µM*,6%,1
Cc1ccc(S(=O)(=O)/N=C2/NC(=O)/C(=C\c3ccccc3)S2)cc1,-7%,-18%,x,u,u,0
CSCCC(C(=O)O)N1C(=O)c2ccc(C(=O)O)cc2C1=O (configuration not stated),3%,10µM*,-2%,-5%,5%,0
O=c1[nH]nc(N=Nc2c(O)[nH]c3ccc(F)cc23)c(=O)[nH]1,-2%,1%,x,-6%,4%,-2
O=[N+]([O-])c1ccc(NN=Cc2cccc3ccccc23)nc1,5%,4%,x,2%,-6%,58*
O=C(NCc1ccc(OC(F)(F)F)cc1)c1cccc2c1C(=O)c1ccc(N3CCC(Cc4ccccc4)CC3)cc1S2(=O)=O,17%,-12%,x,32%,-3%,0
O=C(O)COc1ccc(/C=C2\SC(=Nc3ccccc3)N(c3ccccc3)C2=O)cc1,-11%,-5%,6%,-17%,-22%,-2
CCS(=O)(=O)Nc1cccc(C2=NN(C(C)=O)C(c3cccs3)C2)c1 (configuration not stated),-1%,1%,14µM*,7%,-21%,1
Nc1ccc(N2CCCCC2)c2nonc12,-11%,18%,0%,u,10µM*,-3
O=C1C(=C(c2ccccc2)c2ccccc2)Nc2ccccc21,9%,6.3µM*,4%,-35%,-8%,0
CCCc1nc2sc3ccccc3c(=O)c2c(=O)n1Cc1ccco1,2%,7%,14µM*,0%,-8%,1
c1csc(CSc2nnc3sc4ccccc4n23)c1,4%,5%,16µM*,12%,2%,-5
CN1CCCN(S(=O)(=O)c2ccc3ccccc3c2)CC1,-8%,4%,20µM*,8%,-17%,-4
O=C(c1ccccc1)c1ccc2nc(-c3ccco3)c(-c3ccco3)nc2c1,-3%,-6%,3%,-15%,50µM*,-2
CN(C)c1ccc(/C=C/c2nc3ccccc3c(=O)n2-c2ccc(C(=O)O)cc2)cc1,63µM*,-29%,x,-10%,164%,3
COC(=O)C[C@@H]1CC[C@H](NC(=O)Cc2ccccn2)[C@@H](CO)O1,9%,0%,x,11%,1%,2
Cn1cc(/C=C2\SC(=S)N(NC(=O)c3ccccc3Cl)C2=O)c2ccccc21,100µM*,u,-6%,23%,68%,3
COC(=O)C1=C(C)N(CCc2cc(OC)c(OC)c(OC)c2)C(=O)N[C@H]1c1ccccc1,-22%,-6%,-8%[11.5 µM],9%,14%,0
CCc1cccc(NS(=O)(=O)c2ccc3c(c2)NC(=O)CC(=O)N3)c1,-3%,1%,9%,5%,-19%,0
Fc1ccc(NC(=S)N2CCN(c3ccccn3)CC2)cc1Cl,8%,4%,x,-1%,-3%,-1
CCOC(=O)c1cc2n(c1/N=C/N(C)C)-c1ccccc1C2=O,100µM*,100µM*,1%,48%,137%,9
CNC(=S)N1CCN(S(=O)(=O)c2ccc3ccccc3c2)CC1,3%,9%,20µM*,-11%,-7%,-2
SMILES,EPAC1 ag,EPAC2 agonist,PKM2 activator,EPAC2 antag,EPAC1 antagonist,IL2 activator
CC(=O)c1ccc2c3c(cccc13)CC2,-1%,0%,3%,8%,2%,-1
COCCSc1ccccc1C(=O)Nc1cc(C)on1,0%,2%,32µM*,9%,11%,-4
O=C(Nc1cccc(C(=O)Nc2ccccc2C(=O)O)c1)c1cccc(Cl)c1,-6%,-4%,x,-7%,u,0
COc1ccccc1CNS(=O)(=O)c1cc(-c2cc(C)no2)ccc1C(C)C,-5%,15%,x,-20%,-13%,-4
Brc1ccc(NCc2cccc3ccccc23)nc1,20%,15%,7%,-7%,-8%,-2
C=CCN(CC=C)Cc1cc(=O)oc2cc(OC)c(Cl)cc12,-4%,14%,x,32µM*,-20%,0
O=C1C=CC(=O)N1c1cccc(-c2ccccc2)c1,-5%,3%,3.2µM*,-3%,u,0
Oc1ccccc1CNc1ccc(Br)cn1,0%,10%,32µM*,-4%,-10%,0
O=C(Nc1ccc2nc(-c3ccco3)c(-c3ccco3)nc2c1)N1CCCCCC1,-1%,1%,8%,3%,40µM*,5
COCCn1c(-c2ccc(-c3ccccc3Cl)o2)nc2c1c(=O)[nH]c(=O)n2CC(C)C,0%,-3%,28µM*,1%,-10%,2
Cc1c(Cl)cccc1NS(=O)(=O)c1ccc2c(c1)C1C=CCC1C(c1ccc(C(=O)O)cc1)N2 (configuration not stated),-7%,-4%,10%,-17%,56µM*,1
Nc1c2c(nc3ccn(Cc4ccccc4)c(=O)c13)CCC2,-13%,-3%,14µM*,2%[57.1 µM],11%,1
O=C(CSc1nnc(SCc2ccc(Cl)cc2)s1)N/N=C/c1ccc(C(=O)O)cc1,2%,-4%,-2%,45µM*,8%,2
CCS(=O)(=O)C1=NN2C(=N)/C(=C\c3ccc(OCCOc4cccc(OC)c4)c(OC)c3)C(=O)N=C2S1,-6%,-1%,x,u,u,-4
CCOc1ccc(CCNC(=O)c2cccc3c2C(=O)N(CCOC)C3)cc1OCC,2%,17%,x,-2%,-2%,55*
O=C1c2cc(S(=O)(=O)NCCO)ccc2-c2ccc(S(=O)(=O)NCCO)cc21,0%,1%,5.6µM*,-3%,13%,-4
